# An excerpt weighted towards active compounds, which were near 0.74% of everything screened.
# TCR act = T cell receptor activation; primary human leukocytes, anti-CD3, IL-2 HTRF, 48 h; Potency, µM (top dose mostly 9.22 µM), for the others: top-dose activation of IL-2 secretion, most hits filed as activators; 330,000 tested, under 10 active; AID 504894; active means well fitted activation curve with a large enough effect; further: % of control where 0% means no effect
#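 1) Mix primary human leukocytes, a-CD3 beads and compound. 2) Incubate 48 hr. 3) Add HTRF IL-2 reagents (a-IL-2-K, a-IL-2-d2).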
# pAkt inh = blocks phosphorylation of Akt | Neuro2A IGF-stimulated pAkt S473 HTRF, 20 min; hits give low values | activity change, % for hits at 50 µM | 360,000 tested, 0.32% active; in the data active means activity change below about -80%; further: on the % scale 0 is the no-effect control and ±100 the full control effect
#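 Neuro2A cells in DMEM with 0.5% FBS, overnight at 37 deg C, given compound at single 50 µM final, then IGF (6 nM final) for 20 min at 37 deg C. Lysed; phospho-Akt Ser473 by HTRF after 24 h, 665/615 ratio.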
# TSHR antag = antagonists of human thyroid stimulating hormone receptor. TSHR-expressing cells, TSH-stimulated cAMP HTRF, 2 h; hits give low values. 330,000 tested, 0.2% active. activity change, negative = inhibition, % at 11.5 µM. AID 504810. P16473;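 active means activity change below a set negative limit, meaning inhibition stronger than a set level, cut at about -70% in these data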; further: on the % scale 0 is the no-effect control and ±100 the full control effect
# Target sequence (P16473 whole entry, looked up): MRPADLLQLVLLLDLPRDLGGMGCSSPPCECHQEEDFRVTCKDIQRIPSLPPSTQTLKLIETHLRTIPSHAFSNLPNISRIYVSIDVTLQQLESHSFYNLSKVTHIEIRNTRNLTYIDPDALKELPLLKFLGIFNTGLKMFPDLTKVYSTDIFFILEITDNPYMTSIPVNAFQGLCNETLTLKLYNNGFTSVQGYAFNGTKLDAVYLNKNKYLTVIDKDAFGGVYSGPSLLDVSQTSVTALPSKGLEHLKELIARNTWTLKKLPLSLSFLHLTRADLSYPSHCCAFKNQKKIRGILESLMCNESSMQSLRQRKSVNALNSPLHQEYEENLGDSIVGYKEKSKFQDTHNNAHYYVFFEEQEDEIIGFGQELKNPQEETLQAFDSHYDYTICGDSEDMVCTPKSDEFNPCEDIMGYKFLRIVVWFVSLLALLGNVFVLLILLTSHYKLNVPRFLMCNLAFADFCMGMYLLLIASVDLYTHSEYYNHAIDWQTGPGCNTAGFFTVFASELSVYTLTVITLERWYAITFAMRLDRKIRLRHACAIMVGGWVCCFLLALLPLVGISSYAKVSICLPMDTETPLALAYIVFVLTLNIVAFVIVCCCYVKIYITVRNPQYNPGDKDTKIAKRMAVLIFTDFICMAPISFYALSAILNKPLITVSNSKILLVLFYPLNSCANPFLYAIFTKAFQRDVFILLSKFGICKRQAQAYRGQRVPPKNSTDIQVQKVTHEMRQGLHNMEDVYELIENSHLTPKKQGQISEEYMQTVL
#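 Read-out is FRET at 665 nm (cryptate excitation 337 nm) from a cryptate-tagged anti-cAMP antibody, competed by cell cAMP against cAMP-d2. Compounds are tested on freshly harvested TSHR cells challenged with 4nM TSH (EC80) for 2 hours at 37 deg C.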
# CCT chaperon mod = changes cytosolic chaperonin activity; AID 651819; purified chaperonin ATPase assay, HTRF ADP detection, 30 min; 360,000 tested, 0.3% active; activity change, % (no concentration beside the values), hits read low; in the data active means activity change below about -30%; further: on the % scale 0 is the no-effect control and ±100 the full control effect
#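 Enzyme 40 or 20 nM (batch-dependent) in Tris pH 7.4/KCl/MgCl2/DTT; cpd 76 uM single point; ATP 10 uM; 30 min 37 °C; Transcreener ADP HTRF detection, 30 min RT; ratio 665/615.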
# Numbers without * were called inactive; i = inactive; . = no result shown; [ ] = another dose, or the depositor's remark.
SMILES,TCR act,pAkt inh,TSHR antag,CCT chaperon mod
Cc1ccc(S(=O)(=O)c2ccc([N+](=O)[O-])cn2)cc1,-1%,i,-16,1
O=C(NC1C2CC3CC(C2)CC1C3)c1ccc2c(c1)OCO2 (stereo not given),-9%,i,-126*,-4
Cc1nn(CC(=O)N2CCc3ccccc3C2)c(C)c1Cl,-22%,.,6,-80*
S=C(NN=Cc1ccccn1)N(Cc1ccccn1)Cc1ccccn1,-3%,i,.,-43*
COc1ccccc1/C=C/C(=O)NCCc1ccccn1,-8%,i,12,-1
O=C(Oc1ccnc2cc(Cl)ccc12)N1CCCCCC1,3%,-96%*,-16,2
C#C[C@]1(OC(C)=O)CCC2C3CCC4=CC(=O)CC[C@@H]4C3CC[C@@]21C (stereo not given in full),-4%,i,-88*,-1
Clc1cccc(-c2nc(-c3ccc(-c4nn[nH]n4)cc3)no2)c1,-8%,.,-36,.
CC(C)(CCC(=S)N1CCOCC1)C1CCCCC1,11%,i,-6,-40*
CCOc1ccccc1N1CC(C(=O)N(Cc2nnc(-c3ccccc3Cl)o2)C2CC2)CC1=O (stereo not given),-1%,i,6,-36*
Cc1ccc(OCCn2c(CCCO)nc3ccccc32)cc1,0%,-106%*,.,-2
Cc1ccc(CNS(=O)(=O)c2ccc(CN3C(=O)c4cccnc4C3=O)s2)o1,-2%,i,-89*,0
CC(C)(C)n1ncc2c(=O)n(CC(=O)OCc3ccccc3)cnc21,-2%,i,2,0
CCOc1ccc(NC(=O)CCC(=O)NNC(=O)COc2ccccc2C)cc1,-1%,i,1,1
COc1ccc(-c2nc(C)ncc2N=Nc2ccccc2)cc1,-3%,-114%*,15,-2
CCCCc1nnc(NC(=O)Cn2cnc3ccccc3c2=O)s1,.,i,-2,-2
Cc1cncc(NCc2ccc3c(c2)OCO3)n1,.,i,.,-2
CC(=O)N1c2ccc(S(=O)(=O)NCCC(=O)Nc3ccccc3C)cc2CC1C (stereo not given),0%,i,-133*,3
O=C(NC(=S)N1CCCc2ccccc21)c1ccccc1,3%,-114%*,15,-3
Cc1cccc(/C=C/C(=O)c2cc(Br)ccc(=O)c2O)c1,16%,.,-88*,3
CCc1ccccc1NC(=O)C1C(c2ccccc2)C1(Cl)Cl (stereo not given),0%,-107%*,-2,1
Cc1cc(N=NC(=O)c2ccccc2O)c2ccccc2c1O,-1%,i,-72*,0
Cc1cc(N2CCOCC2)nc(NCc2ccccc2)n1,-5%,i,1,-4
CN1C(=O)Cc2cc(S(=O)(=O)N3CCN(c4ccc(Cl)cc4)CC3)ccc21,7%,i,0,0
CC(=O)c1ccc(NC(=O)CN2CCN(c3ccccc3)CC2)cc1,-9%,i,-1,-34*
SMILES,TCR act,pAkt inh,TSHR antag,CCT chaperon mod
CC(C)CN=Cc1c(O)c([N+](=O)[O-])cc2oc3c(c12)CCCC3,1%[46.1 µM],i,-85*,-3
Cc1nc2ccc(NC(=O)c3cc([N+](=O)[O-])cc([N+](=O)[O-])c3Cl)cc2s1,0%[46.1 µM],i,-76*,-3
CSCCC(=O)Nc1nc(-c2ccccn2)cs1,-3%,i,0,-9
Cc1ccc(N(C)C(=O)N2CCN(S(=O)(=O)c3ccc(C)c(C)c3)CC2)cc1,-2%,i,0,-1
Cc1cc(C)nc(SC2=CS(=O)(=O)c3ccccc32)n1,-12%,i,-1,-3
Cc1ccc(-c2cc(NC(=O)CSc3n[nH]c(N)n3)n(-c3ccccc3)n2)cc1,5%,i,-8,-3
N[C@@]12CCc3nonc3[C@]1(O)CC(c1ccccc1)=[N+]2[O-],-16%,i,1,-63*
Cn1c(=O)c(=O)n(C)c2cc([N+](=O)[O-])c([N+](=O)[O-])cc21,-2%,i,-22,-32*
CCC1(C)CC(=O)N(c2ccc(F)c(Cl)c2)C(=O)C1,3%,i,-3,1
O=C1Nc2ccccc2N(O)N1c1cc(-c2ccccc2Cl)no1,7%,-110%*,16,-1
CN(C)c1ccc2nc3ccc(=O)cc-3sc2c1,.,i,.,-1

# Source: PubChem BioAssay (National Center for Advancing Translational Sciences (NCATS))
